Growth data for 26 compounds are collected here from PubChem BioAssay (NCI).

Each structure is given as a SMILES string. This is part of a sample that, as a whole, favours compounds with a hit. Of some 83,000 tested, about 20% had one in any assay.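 Assay: single dose, 48 h. Readout: percent growth (0 = no net growth; negative = cell death). Active: <10.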 Calls of active or inactive are those of the source.

The assay deals with MDA-MB-468 breast. In words: NCI-60 one-dose screen, 48 h (100 = growth as untreated, 0 = no growth, -100 = all killed). The following applies: 10 µM unless noted.
As to `Cc1nn(-c2ccccc2)c(Cl)c1/C=C(/NC(=O)c1ccccc1)c1nc2ccccc2[nH]1`, the growth was 113% (inactive).

In the case of `Fc1ccc2c(-c3cncn3CCc3ccccc3)c[nH]c2c1`, the growth is 74.6% (inactive).

`CCOc1ccc(-c2nc3ccc(-c4nc5ccc(N6CCN(C)CC6)cc5[nH]4)cc3[nH]2)cc1`: the growth is -85.2% (active).

For the compound `CN1CCC2(CC1)NC(=O)c1c(c3ccc(Cl)c(Cl)c3n1C)C2C#N` (stereo unspecified), the growth is 9.36% (active).

Take `C#CCNC(=O)[C@]1(C)CC[C@]2(C)CC[C@@H]3C(=CC[C@H]4[C@@]3(C)CC[C@H]3C(C)(C)C(=O)CC[C@]43C)[C@@H]2C1`: the growth is 104% (inactive).

With `COc1cc2oc(-c3ccc(O)cc3)cc(=O)c2c(O)c1-c1c(OC)cc(O)c2c(=O)cc(-c3ccc(O)cc3)oc12`, the growth is 36.1% (inactive).

As for `CCOC(=O)N1CCC(N=C2CSc3nnc(-c4cc(C(F)(F)F)cc(C(F)(F)F)c4)n3N2)CC1`, the growth is 2.22% (active).

Turning to `COc1ccc(C2CC(c3cccc(Nc4ccncc4)c3)=NN2c2ccccc2)cc1` (stereo unspecified), the growth is 15.7% (inactive).

With `O=C1OC(c2ccc(-c3ccccc3)cc2)=C/C1=C/c1c2ccccc2cc2ccccc12`, the growth was 90.2% (inactive).

Regarding `CC(O)CN(CCO)CCN(CCO)CC(C)O` (stereo unspecified), the growth was 94.8% (inactive).

In the case of `CN1C(=O)C(=Cc2cn(Cc3ccccc3)c3ccc(Br)cc23)C(=O)N(C)C1=O`, the growth was -49.4% (active).

For `CCCCCCC1(/C=N/NC(N)=O)NC(=O)NC1=O` (stereo unspecified), the growth was 92.1% (inactive).

`C=C(C)[C@@H]1CC[C@]2(C(=O)N3CCN(C)CC3)CC[C@]3(C)[C@H](CC[C@@H]4[C@@]5(C)CC[C@H](OCCC#N)C(C)(C)[C@@H]5CC[C@]43C)[C@@H]12`: the growth was 69.4% (inactive).

Take `CCCCCCC[C@@H](O)CC(=O)N[C@H](CCCCN)C(=O)N[C@H](Cc1c[nH]c2ccccc12)C(=O)NC(CCCCN)C(=O)N[C@H](CC(C)C)C(=O)N[C@H](Cc1ccccc1)C(=O)N[C@H](CCCCN)C(=O)N[C@H](CCCCN)C(=O)N[C@H](CC(C)C)C(=O)N1CCCC1C(=O)N[C@H](CCCCN)C(=O)N[C@H](Cc1ccccc1)C(=O)N[C@H](CC(C)C)C(=O)N[C@H](Cc1c[nH]cn1)C(=O)N[C@H](CC(C)C)C(=O)N[C@H](C)C(=O)N[C@H](CCCCN)C(=O)N[C@H](CCCCN)C(=O)N[C@H](Cc1ccccc1)C(=O)O` (stereo partly specified): the growth was -58.2% (active).

Take `COc1ccc(/C=c2/c(=O)[nH]c3nc4sc(C)c(C)c4c(=O)n23)cc1`: the growth is 83.1% (inactive).

As for `CC(=O)Nc1ccccc1-c1n[nH]c(=O)[nH]c1=O`, the growth was 102% (inactive).

As to `Cc1ccc(N2C(=O)c3cccc4c(N)c(S(=O)(=O)O)cc(c34)C2=O)cc1`, the growth is 113% (inactive).

In the case of `Fc1ccc(Oc2ccc(Nc3ncnc4onc(-c5ccccc5)c34)cc2)cc1`, the growth is 101% (inactive).

As for `COC1=CC(=O)c2nc(Cl)ccc2C1=O`, the growth was -51% (active).

As to `COc1ccc(-c2nc3cc(C(=O)NC4CCCCC4)ccc3n2C2CCCCC2)cc1`, the growth is 109% (inactive).

For `CCOC(=O)c1sc(NS(=O)(=O)c2ccccc2)nc1C`, the growth was 106% (inactive).

Regarding `CC(CC(=O)c1ccccc1)c1ccccc1` (stereo unspecified), the growth was 96.5% (inactive).

For the compound `O=C1C(Cl)=C(NCCCN(CCCNC2=C(Cl)C(=O)c3ccccc3C2=O)C2=C(Cl)C(=O)c3ccccc3C2=O)C(=O)c2ccccc21`, the growth is -7.83% (active).

For the compound `COc1cc2c3c(n(CCCN4CCC[C@H]4C(N)=O)c(=O)c2cc1OC)-c1cc2c(cc1C3=O)OCO2`, the growth was 11.8% (inactive).

Regarding `COc1cc(-c2cc(C(=O)N3CCN(C(=O)c4ccccc4NCc4ccco4)CC3)nc3cc(-c4ccccc4)nn23)cc(OC)c1OC`, the growth is 0.207% (active).

Consider `NC(CCl)=NCCC[C@H](N)C(=O)O`, for which the growth was 91.8% (inactive).
